# Source: PubChem BioAssay (NCATS)
# “And” between values parts separate entries of the source, which are not always exact repeats. Equal entries are not always repeated. Results filed as inconclusive are left out. Where a call stands in place of a potency, no number is given. The source made the active and inactive calls. The call rests on the fitted dose curve; in most records, active means well fitted inhibition curve with a large enough effect; inconclusive means small, poorly fitted or top-dose-only effect; inactive means flat fitted curve, though single readings scatter.
# Test system: CP260
# Assay: qHTS profiling for inhibitors of Plasmodium falciparum proliferation (AID 504749); further: nearly all actives have a fitted effect of over 60% in size
# Details: P. falciparum in erythrocytes, SYBR Green DNA, 72 h; series mostly up to 28.7 µM
# In short: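 Each compound contacts P. falciparum-infected red blood cells for 72 h at 37 C; lysis buffer (Tris, EDTA, saponin, Triton X, SYBR Green I) is added and fluorescence measured next morning; values normalized to controls.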
# Potency means the concentration at half of the fitted maximal effect.
row,SMILES,Potency
1,CCC1(c2ccccc2)CCC(=O)NC1=O (stereo not given),inactive
2,C[N+]1(CCC(C(N)=O)(c2ccccc2)c2ccccc2)CCCCC1,inactive
3,CCC(=O)O[C@H]1CC[C@H]2[C@@H]3CCC4=CC(=O)CC[C@]4(C)[C@H]3CC[C@]12C,inactive
4,OC(c1ccccc1)(c1ccccc1)C1CCNCC1,inactive
5,CC(C)[N+](C)(CCC(C(N)=O)(c1ccccc1)c1ccccc1)C(C)C,inactive
6,Cc1ncc2n1-c1ccc(Cl)cc1C(c1ccccc1F)=NC2,inactive
7,Cc1ccc(N=CN(C)C=Nc2ccc(C)cc2C)c(C)c1,inactive
8,CC(C)NCC(O)c1ccc(N)c(C#N)c1 (stereo not given),inactive
9,CNC(=O)Oc1cccc2ccccc12,inactive
10,CCNc1nc(Cl)nc(NCC)n1,inactive
11,CC[n+]1c(-c2ccccc2)c2cc(N)ccc2c2ccc(N)cc21,199 nM (active) and 398 nM (active)
12,CCCCCCCCCCCC[N+](C)(C)CCOc1ccccc1,3.98 µM (active)
13,CCOC(=O)NC(O)C(Cl)(Cl)Cl (stereo not given),inactive
14,CCN(Cc1ccc(Cl)nc1)/C(=C/[N+](=O)[O-])NC,inactive
15,C[C@H]1C(=O)O[C@@H]2CCN3CC=C(COC(=O)[C@](C)(O)[C@]1(C)O)[C@H]23,inactive
16,Oc1c(Br)cc(Br)cc1Br,inactive
17,C[C@]12CC[C@H]3[C@@H](CC=C4C[C@@H](O)CC[C@@]43C)[C@@H]1CC[C@@H]2O,inactive
18,COP(=O)(OC)C(O)C(Cl)(Cl)Cl (stereo not given),inactive
19,CCN(CC)C(C)C(=O)c1ccccc1 (stereo not given),inactive
20,COP(=O)(OC)OC=C(Cl)Cl,inactive
